TGFb SMAD3 inh: inhibitors of TGF-b signaling | HepG2 CAGA-GFP TGF-b/SMAD3 reporter, GFP fluorescence, 18 h; TGF-beta stimulated, 500 pg/mL final | Potency, µM (doses to about 46.1 µM), without a hit: at the highest dose activity, negative = inhibition, hits mostly inhibitors | 1.2% of 410,000 active | AID 588855; further: potency means the concentration at half of the fitted maximal effect; on the % scale 0 is the no-effect control and ±100 the full control effect; nearly all actives have a fitted effect of over 65% in size
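Smad-responsive CAGA-GFP expression was quantified in HEPG2 cells exposed to compounds and 500 pg/mL final TGF-beta for 18 h at 37 degrees C; unstimulated wells defined full inhibition.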
S2 tox: cell viability loss in ATXN counter-screen. S2 cells (HEK-293 line with an ATXN2-luciferase reporter) viability, CellTiter-Fluor protease fluorescence, 24 h. 0.49% of 400,000 active. AID 651635. Potency, µM (top dose mostly 56.7 µM), actives largely listed as cytotoxic; further: potency means the concentration at half of the fitted maximal effect; nearly all actives have a fitted effect of over 40% in size
uPA generation: blocks generation of uPA at the cell surface; cell surface uPA generation assay, qHTS; Potency, µM (top dose mostly 38.3 µM), for inactives: at the top dose activity change, negative = inhibition, hits mostly inhibitors; 0.31% of 330,000 active; active means well fitted inhibition curve with a large enough effect; inconclusive means small, poorly fitted or top-dose-only effect; inactive means no such curve, though single readings can be large or run the other way; tested in mouse RAW 264.7 cells; further: potency means the concentration at half of the fitted maximal effect; on the % scale 0 is the no-effect control and ±100 the full control effect; nearly all actives have a fitted effect of over 55% in size
Giardia kill: Giardia lamblia killing. Giardia lamblia trophozoite viability. activity change, % at 7.66 µM, hits read low. 0.15% of 340,000 active; in the data active means activity change below about -80%; inconclusive means between about -30% and that limit;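 further: parasites exposed to compound for two days anaerobically before the ATP read; on the % scale 0 is the no-effect control and ±100 the full control effect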
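Killing of trophozoites was scored by loss of ATP luminescence after a 48 hrs anaerobic exposure to compounds at 37 deg C, using 100 cells per well.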
HepG2 tox: kills HepG2 cells in TGF-b inhibitor counter-screen. AID 588856. HepG2 CAGA-GFP viability, ATP luminescence, 18 h. Potency, µM (top dose mostly 46.1 µM), for inactives: at the highest dose activity change, negative = cytotoxicity, usual class: cytotoxic. 0.76% of 410,000 active; further: potency means the concentration at half of the fitted maximal effect
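CellTiter-Glo luminescence gave cytotoxicity after 18 hours at 37 degrees C. The cells were HepG2 CAGA-GFP in 1% FBS DMEM, stimulated with 500 pg/mL TGF-beta after compound addition. %Activity was normalised to no-cell wells (complete cell-killing) and DMSO (no toxicity), and curves were fitted and classified.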
ATXN2 expr inh: ATXN2 expression inhibition; Potency, µM (doses to about 57 µM), without a hit: at the top dose activity change, negative = inhibition, hits mostly inhibitors; 0.72% of 360,000 active; HEK-293 ATXN2-luciferase reporter, luminescence, 24 h; AID 1745845; further: potency means the concentration at half of the fitted maximal effect; on the % scale 0 is the no-effect control and ±100 the full control effect; nearly all actives have a fitted effect of over 55% in size
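qHTS (up to 57 uM final) was run with 24 h compound exposure of reporter cells at 37 °C. Each well was multiplexed: SteadyGlo luminescence measured ATXN2-luciferase expression after a fluorogenic Gly-Phe-AFC viability readout (25 uM final).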
Active calls of the source: *; i = inactive; ? = inconclusive; . = no result shown. The list is not random: actives were taken first. Their share in the collection is about 2.6%. Unless noted, the call rests on the fitted dose curve; in most records, active means well fitted curve in the direction sought with a large enough effect; inconclusive means small, poorly fitted or top-dose-only effect, or another doubt; inactive means no such curve, though single readings can be large; an effect the other way counts as inactive or inconclusive.

SMILES | TGFb SMAD3 inh | S2 tox | uPA generation | Giardia kill | HepG2 tox | ATXN2 expr inh
COc1ccccc1N(C(=O)CCl)c1cn(C(C)=O)c2ccccc12 | 11µM* | 6.3µM* | ? | -26 | 11µM* | .
COc1ccccc1OCCn1c(C(C)O)nc2ccccc21 (stereo not given) | -14% | i | -3% | 14 | -7% | -6%
CCCCOc1ccc(C(=O)CCN2CCOCC2)cc1 | ? | . | -5% | -11 | -69% | 19µM*
Cc1ccccc1C(=O)N1CCN(c2ccc(NC(=S)NC(=O)c3ccco3)cc2)CC1 | ? | 14µM* | -2% | ? | -24% | .
N#C/C(N=Nc1ccccc1O)=N\Nc1ccccc1O | ? | 16µM* | ? | -7 | -67% | ?
CCN1/C(=C/c2cccc[n+]2C)Sc2ccc(OC)cc21 | 4µM* | i | ? | 6 | -18% | .
Cc1cccc(N2CCN(C(=O)CS(=O)(=O)Cc3nc(-c4ccccc4C)oc3C)CC2C)c1 (stereo not given) | 11µM* | i | . | . | -34% | ?
CC(C)(C)C1=CC(=Nc2ccccc2N)C=C(C(C)(C)C)C1=O | ? | i | 4% | -11 | -50% | 14%
CN(C(=O)c1ccc(NC(=O)Cc2ccc(NC(=O)C3CCN(C(=O)CCc4ccccc4)CC3)cc2)cc1)C1CCCC1 | -3% | i | -6% | -4 | 1% | -4%
c1ccc(-c2noc(-c3cccnc3)n2)nc1 | 3% | ? | -6% | -17 | -50% | -29%
O=[N+]([O-])c1ccc(CN2CCN(c3ccc(F)cc3)CC2)o1 | -2% | i | -24% | ? | 0% | 0%
CCn1nc(C(=O)Nc2nc(-c3ccccn3)cs2)c2ccccc2c1=O | ? | . | 4% | 28 | -38% | .
CN(C)c1cc(F)c(C=O)cc1F | 0% | . | . | . | 6% | .
CCN(C(=O)c1cn(-c2ccc(OC)cc2)c(=O)c2ccccc12)c1cccc(Cl)c1 | 16µM* | . | . | . | -23% | .
CC(=O)CCSc1ncnc2sc(-c3ccccc3)cc12 | ? | i | -8% | -6 | -20% | 91%
CS(=O)(=O)N1CCN(c2ccc(NC(=O)c3ccc(-c4ccc(Cl)cc4)o3)cc2)CC1 | -6% | i | . | -1 | -17% | -23%
O=C1/C(=C/c2ccc([N+](=O)[O-])cc2)C=C(c2ccccc2)N1c1ccc(O)cc1 | 9% | ? | . | -6 | -9% | 20µM*
CN1Cc2cc(C(=O)N3CCC(C4CCNCC4)CC3)ccc2NC(CC(=O)O)C1=O (stereo not given) | . | i | . | . | . | 11%
Cc1onc(-c2ccccc2)c1C(=O)O/N=C(\N)c1ccc([N+](=O)[O-])o1 | 13µM* | ? | 4.5µM* | ? | 13µM* | .
O=Cc1ccc(N2CCOCC2)cc1 | 19% | . | . | . | 1% | .
CC[C@H](C)[C@@H](CN[C@H](CCCCNC)CNC)NCC1CCCC1 | -24% | i | -11% | 0 | 1% | 10%
O=C(O)c1ccccc1NCCc1ccccc1 | . | i | . | . | . | 44%
O=C(/C=C/c1ccccc1)Nc1ccc(Br)cn1 | 5% | ? | 1.6µM* | -17 | 0% | -16%
CC(O)(COc1ccccc1)c1ccc2c(c1)CN(Cc1cccc3cccnc13)CCO2 (stereo not given) | . | i | . | . | . | .
CCOC1=C2[C@H](c3ccccc3)N(S(=O)(=O)c3ccc(C)cc3)C(C(C)(C)C)[C@H]2C(C#N)(C#N)C(C#N)(C#N)C1 (stereo not given in full) | 10µM* | 18µM* | . | . | 16µM* | 25µM*
SMILES | TGFb SMAD3 inh | S2 tox | uPA generation | Giardia kill | HepG2 tox | ATXN2 expr inh
Cc1ccc(S(=O)(=O)N2CCCC2)cc1[N+](=O)[O-] | 0% | i | 0% | 8 | 2% | -9%
CC(Sc1nc(-c2ccccc2)cc(C(F)(F)F)n1)C(=O)N1CCCC1 (stereo not given) | -26% | i | -1% | -5 | 16% | -3%
CC(=O)NCC(=O)NCC1Cc2cc(C)cc(-c3ccccn3)c2O1 (stereo not given) | . | i | . | . | . | .
CNc1ccc(/C=C/c2ccnc3ccccc23)cc1 | -23% | . | . | . | -46% | .
CCCn1c(N2CCN(Cc3ccc(Cl)cc3)CC2)nc2ccccc21 | 16µM* | ? | -11% | -9 | -38% | .
CCNc1oc(/C=C/c2ccc(OCC)cc2)nc1C#N | ? | i | 3.2µM* | 21 | -33% | -37%
Cc1ccc(-c2nnc(CSc3nnc(COc4cccc5ccccc45)n3-c3ccccc3)o2)cc1 | 13µM* | ? | 3% | 7 | 27% | ?
CCCC(=O)NC(c1ccc(C(C)C)cc1)c1ccc2cccnc2c1O (stereo not given) | -26% | i | -9% | -7 | -30% | ?
S=C(NCCc1ccccc1)NCc1cccc(Cl)c1 | 13µM* | i | 1% | -13 | -44% | 1%
CCOc1ccc(NC(=O)CN2CCN(CC(=O)Nc3ccc(Cl)c(C(F)(F)F)c3)CC2)cc1 | ? | ? | . | -11 | 13µM* | ?
O=S(=O)(Nc1cccc2ccccc12)c1cccs1 | 7% | i | 1% | 1 | 2% | 29%
O=C(NC(=S)Nc1ccccn1)c1ccc(-c2ccccc2)cc1 | ? | i | -8% | -90* | -39% | 36%
S=C(c1cn(CCOc2ccccc2)c2ccccc12)N1CCCC1 | ? | i | -6% | 7 | -20% | -18%
COc1ccc(Cl)cc1NC(=O)Nc1ccccc1SC | -18% | i | 14% | -18 | -31% | 14%
CCn1c2ccccc2c2cc(NC(=O)COC(=O)c3cccc(S(=O)(=O)NC)c3)ccc21 | -7% | i | -3% | 4 | -10% | 16µM*
N#C/C(=C1/SC[C@@H](c2ccc(Cl)cc2Cl)S1)n1ccnc1 | . | i | . | . | . | ?
Cc1ccc(OCc2nc(C#N)c(NCCc3ccccc3)o2)cc1 | 22µM* | . | . | . | -28% | .
CCOc1cc(CNCCc2ccc(S(N)(=O)=O)cc2)cc(Cl)c1OCc1ccccc1 | ? | . | . | -11 | -110% | 20µM*
O=C(/C=C/c1ccccc1)Nc1ncn[nH]1 | 10µM* | ? | . | -11 | -31% | ?
CCc1ccc2occ(CC(=O)Nc3c(C(=O)Nc4ccc(C)cc4)oc4ccccc34)c2c1 | 13% | i | . | . | 16µM* | 27%
COc1ccc(/C=C2\CN(Cc3ccccc3)C/C(=C\c3ccc(OC)cc3)C2=O)cc1 | 11µM* | ? | -3% | 4 | -2% | ?
Cc1ccc(C)c(NC(=O)c2cnn3ccccc23)c1 | ? | i | 11µM* | 7 | -2% | 9%
O=C(O)CCNc1ccc(NCCC(=O)O)c2c1C(=O)c1ccccc1C2=O | 2% | ? | -4% | -4 | -21% | .
CC(=O)N(CCC(Cc1ccccc1)c1ccc2c(c1)OCO2)Cc1ccc(Cl)cc1 (stereo not given) | ? | ? | 0% | 8 | 10µM* | ?
CS(=O)(=O)c1ccc(Nc2nc(C(N)Cc3ccc(F)cc3)cs2)cc1 (stereo not given) | ? | i | . | . | -42% | -20%

Assay outcomes as filed in PubChem BioAssay.
